The text below walks through data of PubChem BioAssay (NCATS).

Experiment [1] deals with Aldehyde dehydrogenase, mitochondrial (Homo sapiens) (UniProt P05091). Nature of the experiment: qHTS for Inhibitors of the Aldehyde Dehydrogenase Family (ALDH2) Primary screen (AID 2061308;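 further: plate controls were vehicle for no effect and reference inhibitor for full effect; nearly all actives have a fitted effect of over 55% in size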). (Quantitative high-throughput screening tests each substance at several concentrations.)
For experiment [2], the target named is Retinaldehyde dehydrogenase 3 (Homo sapiens) (UniProt P47895). Briefly: qHTS for Inhibitors of the Aldehyde Dehydrogenase Family (ALDH1A3) Primary screen (AID 2061315).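 Further: plate controls were DMSO vehicle for no effect and reference inhibitor for full effect.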

Molecules are shown by their SMILES. Records with an inconclusive call do not appear. Unmarked numbers belong to inactive results. Calls of active or inactive are those of the source. The call rests on the fitted dose curve; in most records, active means well fitted curve in the direction sought with a large enough effect; inconclusive means small, poorly fitted or top-dose-only effect, or another doubt; inactive means no such curve, though single readings can be large; an effect the other way counts as inactive or inconclusive.

As for `Cc1cc2c(s1)c1cnn(Cc3c(F)c(F)c(C(F)(F)F)c(F)c3F)c(=O)c1n2C`, the Potency result in experiment [1] and in experiment [2] was “inactive” each time.
As to `COc1cccc(-c2ccc3ncnc(N(C)Cc4ccco4)c3c2)c1`, the Potency result in experiment [1] and in experiment [2] was “inactive” throughout.
With `Cc1ccc(S(=O)(=O)N2CCN(S(=O)(=O)c3ccc4c(c3)OCCO4)CC2)cc1`, the Potency entry in experiment [1] and in experiment [2] was “inactive” throughout.
For the molecule `CC(C)(C)c1ccc(-n2cnc3cc(C(=O)N4CCCCC4)ccc32)cc1`, the Potency entry in experiment [1] and in experiment [2] was “inactive” each time.
On to `CC(=O)Nc1sc2c(c1-c1ccc3nsnc3c1)CCNC2`, for which the Potency result in experiment [1] and in experiment [2] was “inactive” throughout.
On to `Cc1cc2c(s1)c1cnn(Cc3ccc(-c4ccccc4)cc3)c(=O)c1n2C`, for which the Potency entry in experiment [1] and in experiment [2] was “inactive” in each case.
Consider `Cc1nc(CN(C)c2ncnc3ccc(-c4ccc5c(c4)OCO5)cc23)cs1`, for which the Potency entry in experiment [1] and in experiment [2] was “inactive” each time.
For `O=C(OCC#CCSc1nnc(-c2cccc3ccccc23)o1)C1CCC1`, the Potency entry in experiment [1] and in experiment [2] was “inactive” throughout.
Consider `Cc1ccc(NS(=O)(=O)c2cccc(C(=O)Nc3nc(-c4ccccc4)cs3)c2)cc1`, for which the Potency entry in experiment [1] and in experiment [2] was “inactive” each time.
In the case of `C=C1C(=O)O[C@@H]2C[C@H](C)[C@@H]3CC(=O)[C@H](O)[C@@]3(C)C[C@H]12`, the Potency entry in experiment [1] and in experiment [2] was “inactive” throughout.
As to `C=C1C(=O)OC2/C=C(/C)C3=CC(=O)C(C)(CC(OC(=O)/C(C)=C/COC(C)=O)C12)O3` (stereo not given), the Potency result in experiment [1] and in experiment [2] was “inactive” each time.
Regarding `O=C(Nc1ccc(-c2nc3ccccc3[nH]2)cc1)Nc1ccc2c(c1)OCCO2`, the Potency entry in experiment [1] and in experiment [2] was “inactive” in each case.
In the case of `Cc1ccc([S+](=O)([O-])n2cc(Cc3ccc(-c4ccccc4)cc3)c3ccccc32)cc1`, the Potency entry in experiment [1] and in experiment [2] was “inactive” each time.
As to `Cc1csc(CNc2ncnc3ccc(-c4ccoc4)cc23)c1`, the Potency entry in experiment [1] and in experiment [2] was “inactive” each time.
In the case of `COc1nccc(-c2nc(Nc3ccc(F)c(F)c3)c3ccccc3n2)c1OC`, the Potency result in experiment [1] and in experiment [2] was “inactive” throughout.
As to `Cn1c2ccsc2c2cnn(Cc3ccc(F)cc3)c(=O)c21`, the Potency entry in experiment [1] and in experiment [2] was “inactive” throughout.
For `O=C(COc1ccccc1Br)NCCc1nc2ccccc2[nH]1`, the Potency result in experiment [1] and in experiment [2] was “inactive” each time.
As for `CCC(=O)NC(c1ccco1)c1cc([N+](=O)[O-])c2cccnc2c1O` (stereo not given), the Potency result in experiment [1] and in experiment [2] was “inactive” throughout.
As to `N#Cc1nc(Nc2cccc(Cl)c2)c2ncn(C3CCCC3)c2n1`, the Potency entry in experiment [1] and in experiment [2] was “inactive” each time.
Turning to `Clc1cccc(-c2ccc3ncnc(NCc4cccs4)c3c2)c1`, the Potency result in experiment [1] and in experiment [2] was “inactive” in each case.
On to `CCCn1c(-c2ccc(F)cc2)nc2c(NCCCCN3CCCC3)nc(C)nc21`, for which the Potency result in experiment [1] and in experiment [2] was “inactive” in each case.
Consider `FC(F)(F)c1ccccc1-c1nc(NCc2cccc(Cl)c2)c2ccccc2n1`, for which the Potency entry in experiment [1] and in experiment [2] was “inactive” each time.
Regarding `Cc1cc(C)n2ncc(C(=O)Nc3ccc(Br)cc3)c2n1`, the Potency entry in experiment [1] and in experiment [2] was “inactive” in each case.
As for `Cc1c(C(=O)NCC2CCCO2)[nH]c2c1C(=O)CCC2` (stereo not given), the Potency entry in experiment [1] and in experiment [2] was “inactive” throughout.
As to `CC1(C)CC[C@]2(C(=O)O[C@@H]3O[C@H](CO[C@@H]4O[C@H](CO[C@@H]5O[C@H](CO)[C@H](O)[C@H](O)[C@H]5O)[C@@H](O)[C@H](O)[C@H]4O)[C@@H](O)[C@H](O[C@@H]4O[C@H](CO)[C@@H](O)[C@H](O)[C@H]4O)[C@H]3O)[C@H](O)C[C@]3(C)C(=CCC4[C@@]5(C)CC[C@H](O[C@@H]6OC[C@@H](O)[C@H](O)[C@H]6O)[C@@](C)(C(=O)O)C5CC[C@]43C)[C@@H]2C1` (stereo not given in full), the activity change, negative = inhibition in experiment [1] was 13.7% [at 11.2 µM]; in experiment [2] it was 11.1% [at 11.2 µM].
Turning to `CC(C)(C)OC(=O)N[C@@H](Cc1ccc(OS(=O)(=O)c2cccc3cnccc23)cc1)C(=O)N1CCCN(C(=O)OC(C)(C)C)CC1`, the Potency result in experiment [1] and in experiment [2] was “inactive” each time.
As to `CCCCNc1ncc2c(-c3ccc(S(=O)(=O)N4CCOCC4)cc3)nn(C3CCC(O)CC3)c2n1` (stereo not given), the Potency entry in experiment [1] and in experiment [2] was “inactive” throughout.
As for `COC(=O)Nc1sc2c(c1-c1nc3ccccc3s1)CCNC2`, the Potency entry in experiment [1] and in experiment [2] was “inactive” each time.
As for `Cc1ccc(NC(=O)Nc2nnc(-c3ccncc3)s2)cc1C`, the Potency entry in experiment [1] and in experiment [2] was “inactive” throughout.
`CC(=O)N1CCc2cc(S(=O)(=O)Nc3ccc(C)c(C)c3)ccc21`: the Potency result in experiment [1] and in experiment [2] was “inactive” in each case.
Take `O=C(CNC(=O)c1ccccc1Cl)OC(C(=O)Nc1cc(C(F)(F)F)ccc1Cl)c1ccccc1` (stereo not given): the Potency entry in experiment [1] and in experiment [2] was “inactive” in each case.
On to `COc1ccc(C2c3c(ncn(CCc4ccccc4)c3=N)Oc3ccc4ccccc4c32)cc1OC` (stereo not given), for which the Potency result in experiment [1] and in experiment [2] was “inactive” in each case.
Regarding `COc1cc(O)c(C(CC(=O)N2CCCCC2)c2ccc(C)cc2)c(OC)c1` (stereo not given), the Potency result in experiment [1] and in experiment [2] was “inactive” each time.
`O=C(Nc1ccccc1)C1CCN(c2nc(-c3ccc(Br)cc3)cs2)CC1`: the Potency entry in experiment [1] and in experiment [2] was “inactive” in each case.
Regarding `Cc1cc(C)nc(NC(=S)N2CCN(c3ccc(Cl)c(Cl)c3)CC2)c1`, the Potency result in experiment [1] and in experiment [2] was “inactive” in each case.
Turning to `Cn1nnnc1Sc1ncnc2n[nH]c(-c3cccc(S(C)(=O)=O)c3)c12`, the Potency entry in experiment [1] and in experiment [2] was “inactive” throughout.
With `CC(C)C[C@H](C(=O)O)c1cc(-c2ccc(C(F)(F)F)cc2)cc(-c2ccc(C(F)(F)F)cc2)c1`, the Potency entry in experiment [1] and in experiment [2] was “inactive” throughout.
On to `CN(CCC1CCCO1)c1ncnc2ccc(-c3ccc4c(c3)OCO4)cc12` (stereo not given), for which the Potency entry in experiment [1] and in experiment [2] was “inactive” each time.
For the molecule `C=C1C(=O)O[C@@H]2C[C@]3(C)[C@@H](CCC(C)O)[C@@H]3C[C@H]12` (stereo not given in full), the Potency result in experiment [1] and in experiment [2] was “inactive” each time.
Regarding `NC(=O)C1CCN(c2nc(-c3ccc(Br)cc3)cs2)CC1`, the Potency entry in experiment [1] and in experiment [2] was “inactive” throughout.
